Several values for one entry are separate records, joined by “and”; a condition that tells them apart may be missing. Equal values may be shown once. Records with an inconclusive call do not appear. Where a call stands in place of a potency, no number is given. Unmarked numbers belong to inactive results. Activity calls are given as the source filed them. The call rests on the fitted dose curve; in most records, active means well fitted cell-killing curve with a large enough effect in the repeat runs; inconclusive means weak or mixed curves, or effect the other way; inactive means flat fitted curve, though single readings scatter.
Potency means the concentration at half of the fitted maximal effect.

The nature of this experiment: qHTS assay to identify small molecule agonists of the estrogen receptor beta (ER-beta) signaling pathway - cell viability counter screen (AID 1259380). Further: nearly all actives have a fitted effect of over 30% in size. Conditions: ER-beta-bla HEK293T viability, CellTiter-Glo luminescence, 16 h; series mostly up to 92.4 µM; activity change, negative = cytotoxicity: at the top concentration. The method, boiled down:
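Cell viability counter screen: CellTiter-Glo luminescence (30 min, room temperature) measured in the same wells as the beta-lactamase readout, after 16 hr compound exposure at 37C of ER-beta-bla HEK293T cells in 2% charcoal-stripped FBS medium.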
Regarding `CCCCCCCC(=O)OC`, the Potency result was “inactive”.
Regarding `CCN(CC)CCCC(C)Nc1ccnc2cc(Cl)ccc12` (centres undefined), the activity change, negative = cytotoxicity is -12.8% [at 8.39 µM] and -6.59% [at 19 µM].
For `CC1=C(C)S(=O)(=O)CCS1(=O)=O`, the Potency entry was “inactive”.
For the molecule `OCC(CO)(CBr)CBr`, the Potency entry was “inactive”.
As to `CN(C)CCC(c1ccc(Cl)cc1)c1ccccn1` (centres undefined), the Potency was 48.7 µM (active).
Consider `CN(C)CCCN`, for which the “activity change, negative = cytotoxicity” value is 3.86%.
For `C=C(C)C(=O)OCCOCCOCCOC(=O)C(=C)C`, the “activity change, negative = cytotoxicity” value was -2.6%.
Regarding `CCCCC(CC)CO` (centres undefined), the Potency entry is “inactive”.
Turning to `Cc1ccc(N(C)C)cc1`, the Potency entry is “inactive”.
Still for that read-out and setting: the same measure for `O=C(O)c1cc(C(=O)O)cc(S(=O)(=O)O)c1`: “inactive”; for `O=C(O)c1ccc(C(=O)O)cc1`: “inactive”.
On to `CCCCCCCCCCCCOCCO`, for which the Potency result was “inactive”.
Turning to `CC(O)COCC(C)O` (centres undefined), the Potency result was “inactive”.
Turning to `C[C@H]1C[C@H]2[C@@H]3CCC4=CC(=O)C=C[C@]4(C)[C@@]3(F)[C@@H](O)C[C@]2(C)[C@@]1(O)C(=O)CO`, the Potency result was “inactive”.
For `CCOC(=O)NNc1nncc2ccccc12`, the Potency result is “inactive”.
As for `COc1ccc(Nc2ccccc2)c(C)c1`, the “activity change, negative = cytotoxicity” value is -0.965%.
Regarding `O=S(=O)(O)c1ccc2ccccc2c1`, the “activity change, negative = cytotoxicity” value was 3.67%.
Take `Cc1cnc(C(=O)NCCc2ccc(S(=O)(=O)NC(=O)NC3CCCCC3)cc2)cn1`: the Potency result was “inactive”.
With `O=C1CCC(N2C(=O)c3ccccc3C2=O)C(=O)N1` (centres undefined), the Potency result is “inactive”.
For `Cc1cccnc1`, the Potency result is “inactive”.
As to `OCCOCCN1CCN(C2=Nc3ccccc3Sc3ccccc32)CC1`, the Potency is 13.3 µM (active).
Still for that read-out and setting: with `CC[C@H](C)C(=O)O[C@H]1C[C@@H](C)C=C2C=C[C@H](C)[C@H](CC[C@@H]3C[C@@H](O)CC(=O)O3)[C@H]21` the figure was 34.9 µM (active) and 30.5 µM (active) and 15 µM (active); with `CCCCCOC(C)=O`, “inactive”; with `O=[N+]([O-])c1ccc(/C=C/c2ccc([N+](=O)[O-])cc2S(=O)(=O)O)c(S(=O)(=O)O)c1`, “inactive”.
Consider `Cc1cccc(O)c1`, for which the Potency entry was “inactive”.
Take `CCCCCC(N)=O`: the Potency entry is “inactive”.
Take `Cc1ccc(S(N)(=O)=O)cc1`: the Potency entry was “inactive”.
In the case of `COS(C)(=O)=O`, the Potency entry is “inactive”.
Still for that read-out and setting: with `CCCC(C)=O` the entry was “inactive”; with `OCc1cccnc1`, “inactive”.
With `C=CCOC(=O)c1ccccc1C(=O)OCC=C`, the Potency entry was “inactive”.
Regarding `CCCSc1ccc2nc(NC(=O)OC)[nH]c2c1`, the Potency entry was “inactive”.
For the molecule `O=P(OC(CCl)CCl)(OC(CCl)CCl)OC(CCl)CCl`, the “activity change, negative = cytotoxicity” value is -1.18%.
For the molecule `COc1ccc2cc([C@H](C)C(=O)O)ccc2c1`, the Potency entry was “inactive”.
As for `O=C(O)[C@H](O)[C@@H](O)[C@H](O)[C@H](O)CO`, the Potency result is “inactive”.
The same measure, in the same setting: the same measure for `Cc1cc(C)c(C)cc1C`: “inactive”; for `CCCCOC(=O)COc1ccc(Cl)cc1Cl`: “inactive”.
Turning to `C[C@H]1C[C@@H]2[C@H]([C@@H](O)C[C@@]3(C)[C@H]2CC[C@]3(O)C(=O)CO)[C@@]2(C)C=CC(=O)C=C12`, the “activity change, negative = cytotoxicity” value was -3.19% [at 42.5 µM].
Take `C=C(C)C(=O)Nc1ccc(Cl)c(Cl)c1`: the Potency is 55 µM (active) and 54.3 µM (active).

The values are drawn from PubChem BioAssay (Tox21).
